# Reference: PubChem BioAssay (NCATS)
# Where “and” joins values, the source holds several entries; their conditions need not be identical. Equal values may be shown once. Records with an inconclusive call do not appear. Where a call stands in place of a potency, no number is given. A structure can be active in one record and inactive in another. Calls of active or inactive are those of the source. The call rests on the fitted dose curve; in most records, active means well fitted inhibition curve with a large enough effect; inconclusive means small, poorly fitted or top-dose-only effect; inactive means flat fitted curve, though single readings scatter.
# Target: Phospholipid hydroperoxide glutathione peroxidase GPX4 (Homo sapiens) (UniProt P36969)
# Experiment: Primary qHTS Assay for Inhibitors of Recombinant Selenoprotein Glutathione Peroxidase 4 (GPX4) (AID 1845192); further: nearly all actives have a fitted effect of over 65% in size
# Conditions: recombinant GPX4, GR-coupled NADPH fluorescence, 15 min; series mostly up to 50 µM
# How it was run: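 qHTS, GR-coupled: GPX4 200 nM + cpd 30 min RT → GSH 1 mM, NADPH 0.5 mM, GR 100 nM → CHP 0.5 mM start; fluor 340/450 at t0 and t15 min; no-enzyme wells as control.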
# Potency means the concentration at half of the fitted maximal effect.
# Phospholipid hydroperoxide glutathione peroxidase GPX4 (Homo sapiens), sequence (P36969 whole entry, looked up): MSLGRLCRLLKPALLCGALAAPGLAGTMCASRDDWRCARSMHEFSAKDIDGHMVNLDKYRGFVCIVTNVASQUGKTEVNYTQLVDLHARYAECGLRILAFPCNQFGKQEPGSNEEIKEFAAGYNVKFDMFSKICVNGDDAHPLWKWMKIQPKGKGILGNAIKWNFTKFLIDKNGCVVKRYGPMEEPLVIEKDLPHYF
row,SMILES,Potency
1,CC(=O)c1c(C)cc(O[C@@H]2O[C@H](CO)[C@@H](O)[C@H](O)[C@H]2O)cc1O,inactive
2,CC(C)CC(=O)OC[C@H]1O[C@@](COC(=O)CC(C)C)(O[C@H]2O[C@H](CO)[C@@H](O)[C@H](O)[C@H]2OC(=O)CC(C)C)[C@@H](OC(=O)CC(C)C)[C@@H]1O,inactive
3,CC1=C2[C@@H]([C@H](C)CC[C@H]2/C=C(\C)C(=O)O)[C@H](O)C1,inactive
4,CN(NC(=O)CC(=O)NN(C)C(=S)c1ccccc1)C(=S)c1ccccc1,inactive
5,COC(=O)C1C(c2ccc(O)cc2)C(C(=O)OC)C1c1ccc(O)cc1 (stereo not given),inactive
6,O=C(O[C@H]1[C@@H]2C=CO[C@@H](O[C@@H]3O[C@H](CO)[C@@H](O)[C@H](O)[C@H]3O)[C@@H]2[C@@]2(CO)O[C@@H]12)c1ccc(O)cc1,inactive
7,COC1=Cc2c(nc3n(c2=O)C(C)C(=O)NC3(O)C(C)C)OC=C1 (stereo not given),inactive
8,CNC(=O)COC(=O)NCCC1CCN(c2cccc(C)n2)CC1,inactive
9,C=C1CCC2C(C)(C(=O)O)CC(O)CC2(C)C1CC/C(C)=C/C(=O)O (stereo not given),inactive
10,O=C(O)C[C@H](O)C[C@H](O)/C=C/c1c(C2CC2)nc2ccccc2c1-c1ccc(F)cc1,inactive and 22.4 µM (active)
11,NC(=O)c1ccc(OCC2NC(=O)C3CCCN3C2=O)cc1 (stereo not given),inactive
12,C[C@@H]1O[C@@H](O[C@H]2[C@H](O[C@H]3[C@H](O[C@H]4CC[C@@]5(CO)C(CC[C@]6(C)C5CC=C5C7CC(C)(C)C[C@@H](O)[C@]7(C)CC[C@]56C)C4(C)C)O[C@H](C(=O)O)[C@@H](O)[C@@H]3O)OC[C@@H](O)[C@@H]2O)[C@H](O)[C@H](O)[C@H]1O (stereo not given in full),inactive
13,C=CC1C(O[C@@H]2O[C@H](CO)[C@@H](O)[C@H](O)[C@H]2O)OC=C(C(=O)OC)C1Cc1nccc2c1[nH]c1ccccc12 (stereo not given in full),inactive
14,CC(C)(OC1OC(CO)C(O)C(O)C1O)C1CCC(O)(CO)C2CC(O)C(C)(O)C2C1 (stereo not given),inactive
15,COc1cc(/C=C/CO)ccc1O[C@@H]1O[C@H](CO)[C@@H](O)[C@H](O)[C@H]1O,inactive
16,C/C(=C/CO)CC[C@@H]1[C@@]2(C)CCC[C@](C)(C(=O)O)C2CC[C@@]1(C)O (stereo not given in full),inactive
17,CC1=C2C(=O)C=C(CO)[C@@H]2[C@H]2OC(=O)[C@H](C)[C@@H]2[C@@H](O)C1,inactive
18,OC[C@H]1O[C@@H](Oc2cc(O)cc(/C=C/c3ccc(O)cc3)c2)[C@H](O)[C@@H](O)[C@@H]1O,inactive
19,C[C@]1(O)CC[C@@H]2C(C(=O)O)=CO[C@@H](O[C@@H]3O[C@H](COC(=O)c4ccc(O)cc4)[C@@H](O)[C@H](O)[C@H]3O)[C@@H]21,inactive
20,CC(=O)O[C@H]1[C@H](C)[C@@H](O)[C@H]2[C@@H]1C=C(C(=O)O)[C@H]1C[C@@H]3[C@H]([C@H]21)[C@H]1C(=O)O[C@@H]2CC[C@@]3(C)O[C@]1(O)[C@@H]2C,inactive

row,SMILES,Potency
1,CC1(C)C(=O)N2c3ccccc3[C@]3(CC(n4cnc5ccccc5c4=O)C(=O)O3)[C@H]2N1O (stereo not given in full),inactive
2,OC[C@H]1O[C@@H](n2cnc3c2NC=NC[C@H]3O)C[C@@H]1O,inactive
3,CC(=O)NC(CCC(=O)O)C(=O)NCCc1ccc(O)cc1 (stereo not given),inactive
4,C[C@]1(OC(=O)/C=C/c2ccccc2)C[C@H](O)[C@]2(O)C=CO[C@@H](O[C@@H]3O[C@H](CO)[C@@H](O)[C@H](O)[C@H]3O)C12 (stereo not given in full),inactive
5,C=C1[C@@H]2[C@H]3OC(=O)C(=C)[C@@H]3CC[C@@](C)(O)[C@@H]2C[C@@H]1O[C@@H]1O[C@H](CO)[C@@H](O)[C@H](O)[C@H]1O,inactive
6,C=C1C2=CC(O)C(C)C1(C)CC/C(C)=C/CCC1(C)OC1C2=O (stereo not given),inactive
7,C=C1CC[C@H]2[C@@H](/C=C(\C)C(=O)[C@@]3(OC(C)=O)C[C@H](C)[C@H](OC(C)=O)[C@@H]3[C@H]1OC(C)=O)C2(C)C,inactive
8,C=C1C(=O)OC2CC(C)=C(C(C)CCCO[C@@H]3O[C@H](CO)[C@@H](O)[C@H](O)[C@H]3O)C(O)C12 (stereo not given in full),inactive
9,C[C@@H]1C[C@H](O[C@@H]2O[C@H](CO[C@@H]3OC[C@](O)(CO)[C@H]3O)[C@@H](O)[C@H](O)[C@H]2O)CC(C)(C)[C@H]1/C=C/[C@@H](C)O,inactive
10,COc1ccc2c(c1O)OC[C@H]1c3ccc(O)cc3O[C@@H]21,inactive
11,O=c1c2ccccc2nc2n1CCC2O (stereo not given),inactive
12,CCC(C)C(=O)O[C@@H]1[C@@H](O)[C@@H](O[C@H]2O[C@H](CO)[C@@H](O)[C@H](O)[C@H]2O)O[C@H](CO)[C@H]1O (stereo not given in full),inactive
13,CC1(C)C(O)CCC2(C)C1C(O)C=C1COC(=O)C12O (stereo not given),inactive
14,O=C1Nc2ccc(O)cc2O[C@H]1O[C@@H]1O[C@H](CO)[C@@H](O)[C@H](O)[C@H]1O,inactive
15,COc1ccccc1CC(C(=O)O)N(C)C(=O)c1ccccc1 (stereo not given),inactive
16,CC(/C=C/C1(O)C(C)CC(O)CC1(C)C)OC1OC(CO)C(O)C(O)C1O (stereo not given),inactive
17,CC(NC(=O)CC(=O)O)c1nc2ccccc2c(=O)[nH]1 (stereo not given),inactive
18,C=CC(C)(O)CO[C@@H]1O[C@H](CO)[C@@H](O)[C@H](O)[C@H]1O (stereo not given in full),inactive
19,CNC(=O)c1ccc2cc([C@@]3(O)CCn4cncc43)ccc2c1,inactive
20,CC1(C)CCC[C@@]2(C)[C@H]1[C@H](O)C=C1COC(=O)[C@@]12O,inactive
